Screening results from PubChem BioAssay.
A selection: hits, their analogues and other compounds. The true share with any hit is near 19%.
DT40 TDP1 no CPT – qHTS for Inhibitors of human tyrosyl-DNA phosphodiesterase 1 (TDP1): qHTS in cells in absence of CPT | Potency, µM (doses to about 46.2 µM), actives largely listed as inhibitors | 420,000 tested, 15% active | DT40 Tdp1-/- hTDP1 cells, no CPT, ATP luminescence, 48 h | AID 686978, 2013; also: nearly all actives have a fitted effect of over 55% in size
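Seeded 400 DT40-hTDP1 cells/well (vehicle DMSO, no 20 nM CPT); pinned compounds; ≥48 hr at 37 °C; CellTiter-Glo luminescence as viability measure.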
ASM inhibitor – blocks human secretory acid sphingomyelinase | P17405 | placental ASM, HMU-PC fluorogenic substrate, 60 min | Potency, µM (highest dose often 57.5 µM), hits mostly inhibitors | 340,000 tested, 0.006% active | AID 504937
Target sequence (P17405 47-631 limits assumed): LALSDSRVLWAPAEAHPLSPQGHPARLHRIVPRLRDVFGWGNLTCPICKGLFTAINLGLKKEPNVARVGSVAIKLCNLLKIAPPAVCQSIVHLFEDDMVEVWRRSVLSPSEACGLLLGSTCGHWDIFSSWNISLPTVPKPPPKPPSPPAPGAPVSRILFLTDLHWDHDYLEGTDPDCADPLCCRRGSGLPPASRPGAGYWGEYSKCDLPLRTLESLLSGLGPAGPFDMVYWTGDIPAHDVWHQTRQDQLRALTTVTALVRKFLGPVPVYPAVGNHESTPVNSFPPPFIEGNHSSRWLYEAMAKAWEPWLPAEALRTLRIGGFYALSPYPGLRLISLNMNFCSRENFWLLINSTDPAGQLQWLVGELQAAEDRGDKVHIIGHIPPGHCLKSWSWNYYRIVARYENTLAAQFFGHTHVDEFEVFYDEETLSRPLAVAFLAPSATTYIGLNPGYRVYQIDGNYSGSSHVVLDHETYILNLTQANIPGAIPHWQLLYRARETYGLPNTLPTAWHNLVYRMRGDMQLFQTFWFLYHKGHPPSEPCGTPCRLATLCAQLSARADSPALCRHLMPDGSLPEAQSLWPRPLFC
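qHTS format. ASM enzyme prepared from human placenta hydrolyses the fluorogenic substrate HMU-PC0 (9 uM final) over 60 min at 37 °C after a 10 min compound preincubation.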
TGFb SMAD3 inh – inhibitors of TGF-b signaling; HepG2 CAGA-GFP TGF-b/SMAD3 reporter, GFP fluorescence, 18 h; TGF-beta stimulated, 500 pg/mL final; Potency, µM (top dose mostly 46.1 µM), usual class: inhibitors; 410,000 tested, 1.2% active; also: nearly all actives have a fitted effect of over 65% in size
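Read-out: total well GFP (ex488/em500-530) summed from mean per-cell fluorescence. Cells: HEPG2 CAGA-GFP, 1% FBS DMEM, 18 h at 37 degrees C with 500 pg/mL final TGF-beta. Unstimulated wells served as the full-inhibition control; stimulated DMSO wells = 0%.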
HepG2 tox – kills HepG2 cells in TGF-b inhibitor counter-screen; Potency, µM (top dose mostly 46.1 µM), usual class: cytotoxic; 410,000 tested, 0.76% active; HepG2 CAGA-GFP viability, ATP luminescence, 18 h
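CellTiter-Glo luminescence gave cytotoxicity after 18 hours at 37 degrees C. The cells were HepG2 CAGA-GFP in 1% FBS DMEM, stimulated with 500 pg/mL TGF-beta after compound addition. %Activity was normalised to no-cell wells (complete cell-killing) and DMSO (no toxicity), and curves were fitted and classified.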
IL1B secr inh – inflammasome signaling inhibition, IL-1 beta readout; THP-1 LPS/ATP IL-1B secretion, AlphaLISA, 16 h; stronger effect = lower value; activity change, % at 57.5 µM; 360,000 tested, 4.7% active; in the data active = activity change below about -50%; inconclusive = mostly about -30% to -49%
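Secreted IL-1B measured by AlphaLISA bead assay after 16 h compound exposure of THP-1 cells; compounds (final up to 57.5 uM) added 1 h before LPS (250 ng/mL) and ATP (1.25 mM) stimulation; lower signal means less secretion.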
TDP1 cell CPT – DT40-hTDP1 cell growth loss with CPT; chicken DT40 Tdp1-/-;hTDP1 cells + 20 nM CPT, ATP luminescence, 48 h; Potency, µM (top dose mostly 46.2 µM), hits mostly inhibitors; AID 686979; 420,000 tested, 12% active; also: nearly all actives have a fitted effect of over 55% in size
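Chicken DT40 Tdp1-/- cells stably complemented with human TDP1 were seeded at 400 cells/well in medium containing 20 nM camptothecin, exposed to pin-transferred compounds, and grown at 37 °C for at least 48 hr. Viability was read as ATP luminescence.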
A number is an active result. Unless noted, calls follow the shape of the dose curve; as a rule, active = well fitted curve in the direction sought with a large enough effect; inconclusive = small, poorly fitted or top-dose-only effect, or another doubt; inactive = no such curve, though single readings can be large; an effect the other way counts as inactive or inconclusive.

Screening CCOCCCNC(=O)C(c1ccc(Cl)cc1)N(Cc1cccs1)C(=O)c1ccc(NC(C)=O)cc1 (configuration not stated) returned DT40 TDP1 no CPT 16µM, TGFb SMAD3 inh inactive, HepG2 tox inactive and TDP1 cell CPT 15µM.
`CCCCCCn1cc(C(=O)O)c(=O)c2cc(F)c(N3CCN(C)CC3)cc21` gave DT40 TDP1 no CPT 18µM, ASM inhibitor inactive, TGFb SMAD3 inh inactive, HepG2 tox inactive, IL1B secr inh inactive and TDP1 cell CPT 16µM.
Screening Cc1ccc(NC(=O)CCCc2nnc3n(C)c(=O)c4sccc4n23)cc1F returned DT40 TDP1 no CPT inconclusive, TGFb SMAD3 inh inactive, HepG2 tox inactive and TDP1 cell CPT inconclusive.
C[C@]12C=C[C@H](O)CC1=CCC1C2CC[C@@]2(C)C1CCC21OCCO1 (some centres not stated) was read as DT40 TDP1 no CPT inconclusive, ASM inhibitor inactive, TGFb SMAD3 inh inactive, HepG2 tox inactive, IL1B secr inh inactive and TDP1 cell CPT inconclusive.
For O=C1CC(N2CCN(c3ccc(Cl)cc3)CC2)C(=O)N1c1ccc(F)cc1 (configuration not stated) the results were DT40 TDP1 no CPT inactive, ASM inhibitor inactive, TGFb SMAD3 inh inactive, HepG2 tox inactive, IL1B secr inh inactive and TDP1 cell CPT inactive.
For C#CCN(C[C@@H]1[C@@H](OC(=O)NCCCCCC)[C@@H](OC(=O)NCCCCCC)Cn2c(=O)n(CCCCCC)c(=O)n21)S(=O)(=O)c1ccc(C)cc1 the results were DT40 TDP1 no CPT inconclusive, TGFb SMAD3 inh inactive, HepG2 tox inactive, IL1B secr inh inactive and TDP1 cell CPT inconclusive.
For C=CCOc1ccc(/C=C2\SC(=S)N(NS(=O)(=O)c3ccc(C)cc3)C2=O)cc1 the results were DT40 TDP1 no CPT inactive, ASM inhibitor inconclusive, TGFb SMAD3 inh inconclusive, HepG2 tox inactive, IL1B secr inh inactive and TDP1 cell CPT inactive.
Screening Cc1ccc(NC(=O)c2ccc(-c3cc(Cl)ccc3Cl)o2)c(C)c1 returned DT40 TDP1 no CPT inconclusive, TGFb SMAD3 inh inactive, HepG2 tox inactive, IL1B secr inh inactive and TDP1 cell CPT 21µM.
`O=C(Cc1ccc(F)cc1)N1CCC(CC2CC(c3cccc(Br)c3)=NO2)(C(=O)NCC2CCCCC2)CC1` (configuration not stated) gave DT40 TDP1 no CPT inconclusive, ASM inhibitor inactive, TGFb SMAD3 inh inactive, HepG2 tox inactive, IL1B secr inh inconclusive and TDP1 cell CPT inconclusive.
Cc1ccc(NC(=O)Nc2ccno2)cc1 was read as DT40 TDP1 no CPT 16µM, ASM inhibitor inactive, TGFb SMAD3 inh inactive, HepG2 tox inactive, IL1B secr inh inactive and TDP1 cell CPT inconclusive.
`Cc1ccc(CN(Cc2ccco2)C(=O)c2ccc(Cl)cc2Cl)cc1` gave DT40 TDP1 no CPT inconclusive, TGFb SMAD3 inh inactive, HepG2 tox inactive and TDP1 cell CPT inconclusive.
CN(CC(=O)Nc1ccccc1Cl)C(=O)COC(=O)c1ccc([N+](=O)[O-])s1 was read as DT40 TDP1 no CPT inactive, ASM inhibitor inactive, TGFb SMAD3 inh inconclusive, HepG2 tox inactive, IL1B secr inh inactive and TDP1 cell CPT inconclusive.
For Cc1ccc(C(=O)N/C(=C/c2ccc(-c3ccc([N+](=O)[O-])cc3)o2)C(=O)NCCCN(C)C)cc1 the results were DT40 TDP1 no CPT 21µM, ASM inhibitor inactive, TGFb SMAD3 inh inconclusive, HepG2 tox inactive and TDP1 cell CPT 21µM.
`Cc1ccc(-n2nnnc2-c2ccccc2)cc1` gave DT40 TDP1 no CPT inconclusive, ASM inhibitor inactive, TGFb SMAD3 inh inactive, HepG2 tox inactive, IL1B secr inh inactive and TDP1 cell CPT inconclusive.
O=C(Cn1cnc(S(=O)(=O)N2CCCC2)c1)Nc1ccc(OC(F)(F)F)cc1 was read as DT40 TDP1 no CPT inactive, ASM inhibitor inactive, TGFb SMAD3 inh inactive, HepG2 tox inactive, IL1B secr inh inactive and TDP1 cell CPT inactive.
For CCN(C(=O)Cn1nc(Cc2ccncc2)c2ccccc2c1=O)c1cccc(Cl)c1 the results were DT40 TDP1 no CPT 21µM, TGFb SMAD3 inh inconclusive, HepG2 tox inactive and TDP1 cell CPT inconclusive.
Screening CCOc1ccc(-c2csc(-c3nc(-c4ccc(Br)s4)cs3)n2)cc1 returned DT40 TDP1 no CPT inactive, TGFb SMAD3 inh inactive, HepG2 tox inactive and TDP1 cell CPT inactive.
CC(=O)Oc1c(C)cc(Cl)cc1C(=O)Nc1ccc([N+](=O)[O-])cc1Cl was read as DT40 TDP1 no CPT 0.46µM, ASM inhibitor inactive, TGFb SMAD3 inh inconclusive, HepG2 tox inactive, IL1B secr inh -67 and TDP1 cell CPT 0.52µM.
`C=CCN(c1ccccc1OC)S(=O)(=O)c1cccc(C(=O)NCc2cccs2)c1` gave DT40 TDP1 no CPT 18µM, ASM inhibitor inactive, TGFb SMAD3 inh inactive, HepG2 tox inactive, IL1B secr inh inactive and TDP1 cell CPT 15µM.
Screening COc1ccc2c(=O)cc(-c3ccncc3)oc2c1OC returned DT40 TDP1 no CPT inconclusive, ASM inhibitor inactive, TGFb SMAD3 inh inconclusive, HepG2 tox inactive, IL1B secr inh -96 and TDP1 cell CPT inconclusive.
For O=C(OCCN1CCOCC1)c1ccc(OCCN2CCOCC2)cc1 the results were DT40 TDP1 no CPT inactive, ASM inhibitor inactive, TGFb SMAD3 inh inactive, HepG2 tox inactive, IL1B secr inh inactive and TDP1 cell CPT inactive.
Cc1ccc(-c2noc(CCC(=O)NCCN3CCN(Cc4ccccc4)CC3)n2)cc1 was read as DT40 TDP1 no CPT 18µM, ASM inhibitor inactive, TGFb SMAD3 inh inactive, HepG2 tox 1.3µM, IL1B secr inh inactive and TDP1 cell CPT inconclusive.
`CCn1cc2nc(SCC(=O)Nc3ccc(F)cc3F)n(Cc3ccccc3)c(=O)c2n1` gave DT40 TDP1 no CPT inconclusive, ASM inhibitor inactive, TGFb SMAD3 inh inactive, HepG2 tox inactive, IL1B secr inh inactive and TDP1 cell CPT 23.1µM.
Screening Cc1c(CCOC(=O)c2ccccc2)sc[n+]1Cc1ccccc1 returned DT40 TDP1 no CPT 23µM, ASM inhibitor inactive, TGFb SMAD3 inh inactive, HepG2 tox inactive, IL1B secr inh inactive and TDP1 cell CPT 16µM.
For Cc1oc2ncn(CC(C)C)c(=O)c2c1C(=O)NC(C)c1ccccc1 (configuration not stated) the results were DT40 TDP1 no CPT 21µM, TGFb SMAD3 inh inactive, HepG2 tox inactive and TDP1 cell CPT 21µM.
For COc1ccccc1NC(=O)N(Cc1ccc2c(c1)OCO2)Cc1nc2ccccc2c(=O)[nH]1 the results were DT40 TDP1 no CPT 13µM, ASM inhibitor inactive, TGFb SMAD3 inh inactive, HepG2 tox inactive, IL1B secr inh inactive and TDP1 cell CPT 18µM.
For COc1cc(-c2cc3nc(NC4CCCCC4)ccn3n2)cc(OC)c1OC the results were DT40 TDP1 no CPT 10µM, TGFb SMAD3 inh inactive, HepG2 tox inactive, IL1B secr inh inactive and TDP1 cell CPT 16µM.
